Laboratory results as given in ChEMBL document CHEMBL1961873, “Compounds: GSK PKIS; Assays: Nanosyn kinase panel” (2012).

What was measured:
[1] = molecular target: Protein kinase C gamma type (Homo sapiens) (UniProt P05129); settings: at 1 µM;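 note: each value is an averaged percent inhibition of the enzyme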
[2] = molecular target: T1, Protein kinase C iota type (Homo sapiens) (UniProt P41743); settings: at 0.1 µM
T1 sequence (whole entry): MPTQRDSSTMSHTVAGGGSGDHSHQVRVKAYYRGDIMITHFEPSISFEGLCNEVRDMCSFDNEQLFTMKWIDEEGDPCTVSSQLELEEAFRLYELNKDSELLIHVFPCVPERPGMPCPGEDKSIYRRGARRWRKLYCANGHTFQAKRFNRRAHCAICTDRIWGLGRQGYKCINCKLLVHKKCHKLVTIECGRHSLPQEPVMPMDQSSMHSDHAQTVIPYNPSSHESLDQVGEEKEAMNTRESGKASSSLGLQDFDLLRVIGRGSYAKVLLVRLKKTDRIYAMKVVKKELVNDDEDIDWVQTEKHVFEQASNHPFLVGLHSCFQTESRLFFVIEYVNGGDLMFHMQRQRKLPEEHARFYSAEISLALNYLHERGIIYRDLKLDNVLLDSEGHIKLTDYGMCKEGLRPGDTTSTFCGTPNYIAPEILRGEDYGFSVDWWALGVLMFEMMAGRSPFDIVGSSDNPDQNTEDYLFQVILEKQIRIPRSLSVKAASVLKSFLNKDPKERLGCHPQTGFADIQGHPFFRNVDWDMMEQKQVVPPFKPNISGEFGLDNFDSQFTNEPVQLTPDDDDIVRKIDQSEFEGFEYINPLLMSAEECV

[3] = molecular target: T1, Protein kinase C iota type (Homo sapiens); settings: at 1 µM
[4] = molecular target: Protein kinase C theta type (Homo sapiens) (UniProt Q04759); settings: at 0.1 µM
Chain of Protein kinase C theta type (Homo sapiens) (Q04759 whole entry, looked up): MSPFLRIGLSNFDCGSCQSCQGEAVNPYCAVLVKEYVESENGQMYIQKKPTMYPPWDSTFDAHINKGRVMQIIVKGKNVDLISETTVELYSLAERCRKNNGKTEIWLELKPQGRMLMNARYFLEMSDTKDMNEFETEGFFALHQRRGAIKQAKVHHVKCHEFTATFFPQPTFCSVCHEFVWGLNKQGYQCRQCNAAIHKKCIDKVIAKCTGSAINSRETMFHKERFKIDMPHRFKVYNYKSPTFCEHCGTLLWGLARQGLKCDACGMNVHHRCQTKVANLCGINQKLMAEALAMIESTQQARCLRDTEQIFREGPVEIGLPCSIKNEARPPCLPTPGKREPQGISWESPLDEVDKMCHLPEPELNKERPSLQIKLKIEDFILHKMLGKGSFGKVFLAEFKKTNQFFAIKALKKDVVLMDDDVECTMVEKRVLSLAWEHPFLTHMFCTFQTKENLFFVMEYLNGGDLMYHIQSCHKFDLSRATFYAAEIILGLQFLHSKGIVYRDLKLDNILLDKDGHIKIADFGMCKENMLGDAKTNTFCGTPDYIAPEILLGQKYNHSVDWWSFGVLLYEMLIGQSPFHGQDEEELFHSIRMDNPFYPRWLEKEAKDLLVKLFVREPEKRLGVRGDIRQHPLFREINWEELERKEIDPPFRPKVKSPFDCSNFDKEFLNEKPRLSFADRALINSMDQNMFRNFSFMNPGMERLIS

[5] = molecular target: Protein kinase C theta type (Homo sapiens) (UniProt Q04759); settings: at 1 µM
[6] = molecular target: Protein kinase C beta type (Homo sapiens) (UniProt P05771); settings: at 0.1 µM
Chain of Protein kinase C beta type (Homo sapiens) (P05771 2-671 limits assumed): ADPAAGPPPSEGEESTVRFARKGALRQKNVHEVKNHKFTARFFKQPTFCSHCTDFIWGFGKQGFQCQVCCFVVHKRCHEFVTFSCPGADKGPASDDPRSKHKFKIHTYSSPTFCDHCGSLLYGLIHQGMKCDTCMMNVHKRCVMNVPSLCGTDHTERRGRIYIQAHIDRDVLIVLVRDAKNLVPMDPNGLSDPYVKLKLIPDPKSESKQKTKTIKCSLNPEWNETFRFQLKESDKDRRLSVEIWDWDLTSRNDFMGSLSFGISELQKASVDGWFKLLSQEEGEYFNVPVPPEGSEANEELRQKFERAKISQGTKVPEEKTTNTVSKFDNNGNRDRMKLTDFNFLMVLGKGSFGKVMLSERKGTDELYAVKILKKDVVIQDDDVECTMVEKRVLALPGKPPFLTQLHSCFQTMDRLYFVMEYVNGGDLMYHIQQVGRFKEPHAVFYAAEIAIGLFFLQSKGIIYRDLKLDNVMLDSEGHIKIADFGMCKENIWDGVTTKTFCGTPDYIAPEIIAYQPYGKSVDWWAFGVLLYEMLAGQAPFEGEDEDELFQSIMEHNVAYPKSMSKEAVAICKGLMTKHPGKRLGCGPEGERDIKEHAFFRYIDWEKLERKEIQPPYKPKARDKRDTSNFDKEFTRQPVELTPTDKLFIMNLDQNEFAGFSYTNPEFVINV

[7] = molecular target: Protein kinase C beta type (Homo sapiens) (UniProt P05771); settings: at 1 µM
[8] = molecular target: T2, Serine/threonine-protein kinase D1 (Homo sapiens) (UniProt Q15139); settings: at 0.1 µM
T2 sequence (whole entry): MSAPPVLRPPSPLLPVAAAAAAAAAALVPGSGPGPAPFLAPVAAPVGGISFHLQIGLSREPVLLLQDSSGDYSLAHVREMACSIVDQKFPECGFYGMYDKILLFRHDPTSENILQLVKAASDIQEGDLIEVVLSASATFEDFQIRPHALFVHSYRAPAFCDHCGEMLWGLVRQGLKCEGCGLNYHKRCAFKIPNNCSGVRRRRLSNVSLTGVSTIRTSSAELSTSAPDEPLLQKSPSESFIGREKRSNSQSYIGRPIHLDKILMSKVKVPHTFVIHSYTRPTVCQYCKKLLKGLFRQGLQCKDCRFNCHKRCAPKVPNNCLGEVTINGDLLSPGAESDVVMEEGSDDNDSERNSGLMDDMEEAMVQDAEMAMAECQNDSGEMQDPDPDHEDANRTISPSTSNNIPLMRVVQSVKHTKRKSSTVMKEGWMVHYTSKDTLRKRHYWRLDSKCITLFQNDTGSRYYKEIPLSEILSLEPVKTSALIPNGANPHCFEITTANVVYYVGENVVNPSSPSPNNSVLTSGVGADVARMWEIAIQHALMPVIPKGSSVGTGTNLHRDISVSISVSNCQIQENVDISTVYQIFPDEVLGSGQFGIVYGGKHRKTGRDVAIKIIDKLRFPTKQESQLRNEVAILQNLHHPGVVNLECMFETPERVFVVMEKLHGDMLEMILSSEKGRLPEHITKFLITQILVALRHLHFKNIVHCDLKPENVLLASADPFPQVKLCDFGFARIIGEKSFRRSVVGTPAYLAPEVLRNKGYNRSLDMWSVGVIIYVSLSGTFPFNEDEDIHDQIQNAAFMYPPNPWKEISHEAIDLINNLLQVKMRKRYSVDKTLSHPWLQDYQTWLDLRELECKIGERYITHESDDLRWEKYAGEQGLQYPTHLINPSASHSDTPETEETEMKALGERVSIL

[9] = molecular target: T2, Serine/threonine-protein kinase D1 (Homo sapiens); settings: at 1 µM
[10] = molecular target: T3, Serine/threonine-protein kinase D2 (Homo sapiens) (UniProt Q9BZL6); settings: at 0.1 µM
T3 sequence (whole entry): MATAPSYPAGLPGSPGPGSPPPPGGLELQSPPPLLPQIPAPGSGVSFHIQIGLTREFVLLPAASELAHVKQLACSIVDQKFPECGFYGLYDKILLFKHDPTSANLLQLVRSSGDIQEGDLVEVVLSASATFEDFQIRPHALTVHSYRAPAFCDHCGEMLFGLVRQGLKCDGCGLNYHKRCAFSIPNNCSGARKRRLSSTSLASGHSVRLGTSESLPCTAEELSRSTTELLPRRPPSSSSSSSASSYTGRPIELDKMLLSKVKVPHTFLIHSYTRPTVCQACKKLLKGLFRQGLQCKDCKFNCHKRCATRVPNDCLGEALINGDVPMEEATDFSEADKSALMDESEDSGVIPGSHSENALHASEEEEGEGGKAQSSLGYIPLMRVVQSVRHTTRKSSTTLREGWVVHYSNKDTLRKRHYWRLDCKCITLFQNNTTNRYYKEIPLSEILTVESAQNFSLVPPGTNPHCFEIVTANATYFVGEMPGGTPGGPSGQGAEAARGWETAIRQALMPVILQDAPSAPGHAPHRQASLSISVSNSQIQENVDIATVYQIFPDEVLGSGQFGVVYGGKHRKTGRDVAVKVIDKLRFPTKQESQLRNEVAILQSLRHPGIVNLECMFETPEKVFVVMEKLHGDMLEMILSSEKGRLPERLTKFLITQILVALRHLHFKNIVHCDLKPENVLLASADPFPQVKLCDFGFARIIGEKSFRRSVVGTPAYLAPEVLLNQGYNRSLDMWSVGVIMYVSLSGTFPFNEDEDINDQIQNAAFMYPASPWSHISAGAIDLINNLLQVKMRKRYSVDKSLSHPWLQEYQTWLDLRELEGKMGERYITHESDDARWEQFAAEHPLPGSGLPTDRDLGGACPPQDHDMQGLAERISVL

[11] = molecular target: T3, Serine/threonine-protein kinase D2 (Homo sapiens); settings: at 1 µM
[12] = molecular target: T4, Serine/threonine-protein kinase D3 (Homo sapiens) (UniProt O94806); settings: at 0.1 µM
T4 sequence (whole entry): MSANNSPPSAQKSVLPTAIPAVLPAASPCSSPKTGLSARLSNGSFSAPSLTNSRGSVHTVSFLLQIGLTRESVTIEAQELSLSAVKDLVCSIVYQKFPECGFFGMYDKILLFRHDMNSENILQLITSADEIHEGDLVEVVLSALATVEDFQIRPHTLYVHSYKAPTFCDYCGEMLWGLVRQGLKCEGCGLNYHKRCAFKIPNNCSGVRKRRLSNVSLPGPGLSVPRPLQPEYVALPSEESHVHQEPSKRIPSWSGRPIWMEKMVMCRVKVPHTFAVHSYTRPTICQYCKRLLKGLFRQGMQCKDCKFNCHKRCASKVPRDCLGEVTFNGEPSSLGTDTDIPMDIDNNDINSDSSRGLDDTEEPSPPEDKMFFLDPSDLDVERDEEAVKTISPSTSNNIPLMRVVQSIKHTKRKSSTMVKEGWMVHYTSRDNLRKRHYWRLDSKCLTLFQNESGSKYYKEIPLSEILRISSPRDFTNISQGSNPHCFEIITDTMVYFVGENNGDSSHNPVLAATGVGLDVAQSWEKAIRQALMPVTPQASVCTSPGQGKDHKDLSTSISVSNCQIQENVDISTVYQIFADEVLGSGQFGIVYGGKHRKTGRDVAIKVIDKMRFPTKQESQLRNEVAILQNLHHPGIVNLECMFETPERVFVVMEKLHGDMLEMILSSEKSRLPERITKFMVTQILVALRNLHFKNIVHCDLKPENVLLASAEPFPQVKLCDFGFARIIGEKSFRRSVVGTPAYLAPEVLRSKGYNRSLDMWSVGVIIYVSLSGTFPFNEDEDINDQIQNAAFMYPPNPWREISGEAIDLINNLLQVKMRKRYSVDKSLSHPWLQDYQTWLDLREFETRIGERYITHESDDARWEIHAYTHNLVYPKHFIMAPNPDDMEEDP

[13] = molecular target: T4, Serine/threonine-protein kinase D3 (Homo sapiens); settings: at 1 µM
[14] = molecular target: T5, cGMP-dependent protein kinase 1 (Homo sapiens) (UniProt Q13976); settings: at 0.1 µM
T5 sequence (whole entry): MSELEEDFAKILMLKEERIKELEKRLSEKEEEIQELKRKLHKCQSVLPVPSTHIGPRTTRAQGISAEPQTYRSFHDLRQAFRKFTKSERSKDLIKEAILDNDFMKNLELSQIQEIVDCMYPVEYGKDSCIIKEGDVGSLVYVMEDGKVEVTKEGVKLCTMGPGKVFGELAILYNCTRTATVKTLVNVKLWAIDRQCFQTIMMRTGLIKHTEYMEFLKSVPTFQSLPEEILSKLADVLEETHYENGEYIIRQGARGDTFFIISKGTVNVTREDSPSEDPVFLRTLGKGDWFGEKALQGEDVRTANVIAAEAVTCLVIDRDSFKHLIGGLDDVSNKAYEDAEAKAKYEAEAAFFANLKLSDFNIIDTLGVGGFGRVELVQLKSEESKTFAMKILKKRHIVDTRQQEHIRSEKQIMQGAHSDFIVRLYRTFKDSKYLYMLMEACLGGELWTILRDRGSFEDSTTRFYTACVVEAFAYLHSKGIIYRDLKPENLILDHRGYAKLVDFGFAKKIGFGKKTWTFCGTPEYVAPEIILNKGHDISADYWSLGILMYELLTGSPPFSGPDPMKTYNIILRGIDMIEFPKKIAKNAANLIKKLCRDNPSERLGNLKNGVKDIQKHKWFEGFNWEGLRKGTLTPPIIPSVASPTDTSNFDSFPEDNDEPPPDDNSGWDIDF

[15] = molecular target: T5, cGMP-dependent protein kinase 1 (Homo sapiens); settings: at 1 µM
[16] = molecular target: T6, cGMP-dependent protein kinase 2 (Homo sapiens) (UniProt Q13237); settings: at 0.1 µM
T6 sequence (whole entry): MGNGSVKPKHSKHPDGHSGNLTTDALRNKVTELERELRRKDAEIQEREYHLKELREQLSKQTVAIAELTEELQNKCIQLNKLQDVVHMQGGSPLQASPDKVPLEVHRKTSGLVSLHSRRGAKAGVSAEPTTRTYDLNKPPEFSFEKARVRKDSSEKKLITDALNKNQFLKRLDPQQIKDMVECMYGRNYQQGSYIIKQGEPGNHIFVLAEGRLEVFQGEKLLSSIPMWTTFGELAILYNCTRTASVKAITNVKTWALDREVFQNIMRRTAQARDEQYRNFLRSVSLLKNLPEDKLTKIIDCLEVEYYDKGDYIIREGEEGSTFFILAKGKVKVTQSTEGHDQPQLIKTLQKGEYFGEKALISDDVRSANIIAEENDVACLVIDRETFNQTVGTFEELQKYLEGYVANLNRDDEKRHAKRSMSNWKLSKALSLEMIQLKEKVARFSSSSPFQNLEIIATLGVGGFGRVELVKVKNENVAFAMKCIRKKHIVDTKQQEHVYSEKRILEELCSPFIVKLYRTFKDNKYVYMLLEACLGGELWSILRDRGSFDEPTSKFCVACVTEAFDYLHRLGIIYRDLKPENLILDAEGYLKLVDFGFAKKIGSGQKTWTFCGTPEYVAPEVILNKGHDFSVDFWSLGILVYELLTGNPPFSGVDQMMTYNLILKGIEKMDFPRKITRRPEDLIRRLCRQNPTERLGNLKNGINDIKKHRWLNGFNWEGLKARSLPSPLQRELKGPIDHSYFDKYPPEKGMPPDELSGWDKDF

[17] = molecular target: T6, cGMP-dependent protein kinase 2 (Homo sapiens); settings: at 1 µM
[18] = molecular target: T7, cAMP-dependent protein kinase catalytic subunit PRKX (Homo sapiens) (UniProt P51817); settings: at 0.1 µM
T7 sequence (whole entry): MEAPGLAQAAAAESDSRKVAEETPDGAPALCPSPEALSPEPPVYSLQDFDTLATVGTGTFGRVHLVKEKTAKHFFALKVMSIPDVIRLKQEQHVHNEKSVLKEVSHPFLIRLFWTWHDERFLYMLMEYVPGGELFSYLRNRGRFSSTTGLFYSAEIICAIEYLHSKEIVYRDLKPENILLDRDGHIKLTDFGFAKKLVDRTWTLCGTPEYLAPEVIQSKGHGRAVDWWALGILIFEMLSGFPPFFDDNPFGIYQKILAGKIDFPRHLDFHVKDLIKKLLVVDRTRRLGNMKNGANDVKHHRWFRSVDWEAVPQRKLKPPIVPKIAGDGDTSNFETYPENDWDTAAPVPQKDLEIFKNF

[19] = molecular target: T7, cAMP-dependent protein kinase catalytic subunit PRKX (Homo sapiens); settings: at 1 µM
[20] = molecular target: Rho-associated protein kinase 1 (Homo sapiens) (UniProt Q13464); settings: at 0.1 µM;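 note: values are mean percent inhibition of ROCK1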
Chain of Rho-associated protein kinase 1 (Homo sapiens) (Q13464 2-1354 limits assumed): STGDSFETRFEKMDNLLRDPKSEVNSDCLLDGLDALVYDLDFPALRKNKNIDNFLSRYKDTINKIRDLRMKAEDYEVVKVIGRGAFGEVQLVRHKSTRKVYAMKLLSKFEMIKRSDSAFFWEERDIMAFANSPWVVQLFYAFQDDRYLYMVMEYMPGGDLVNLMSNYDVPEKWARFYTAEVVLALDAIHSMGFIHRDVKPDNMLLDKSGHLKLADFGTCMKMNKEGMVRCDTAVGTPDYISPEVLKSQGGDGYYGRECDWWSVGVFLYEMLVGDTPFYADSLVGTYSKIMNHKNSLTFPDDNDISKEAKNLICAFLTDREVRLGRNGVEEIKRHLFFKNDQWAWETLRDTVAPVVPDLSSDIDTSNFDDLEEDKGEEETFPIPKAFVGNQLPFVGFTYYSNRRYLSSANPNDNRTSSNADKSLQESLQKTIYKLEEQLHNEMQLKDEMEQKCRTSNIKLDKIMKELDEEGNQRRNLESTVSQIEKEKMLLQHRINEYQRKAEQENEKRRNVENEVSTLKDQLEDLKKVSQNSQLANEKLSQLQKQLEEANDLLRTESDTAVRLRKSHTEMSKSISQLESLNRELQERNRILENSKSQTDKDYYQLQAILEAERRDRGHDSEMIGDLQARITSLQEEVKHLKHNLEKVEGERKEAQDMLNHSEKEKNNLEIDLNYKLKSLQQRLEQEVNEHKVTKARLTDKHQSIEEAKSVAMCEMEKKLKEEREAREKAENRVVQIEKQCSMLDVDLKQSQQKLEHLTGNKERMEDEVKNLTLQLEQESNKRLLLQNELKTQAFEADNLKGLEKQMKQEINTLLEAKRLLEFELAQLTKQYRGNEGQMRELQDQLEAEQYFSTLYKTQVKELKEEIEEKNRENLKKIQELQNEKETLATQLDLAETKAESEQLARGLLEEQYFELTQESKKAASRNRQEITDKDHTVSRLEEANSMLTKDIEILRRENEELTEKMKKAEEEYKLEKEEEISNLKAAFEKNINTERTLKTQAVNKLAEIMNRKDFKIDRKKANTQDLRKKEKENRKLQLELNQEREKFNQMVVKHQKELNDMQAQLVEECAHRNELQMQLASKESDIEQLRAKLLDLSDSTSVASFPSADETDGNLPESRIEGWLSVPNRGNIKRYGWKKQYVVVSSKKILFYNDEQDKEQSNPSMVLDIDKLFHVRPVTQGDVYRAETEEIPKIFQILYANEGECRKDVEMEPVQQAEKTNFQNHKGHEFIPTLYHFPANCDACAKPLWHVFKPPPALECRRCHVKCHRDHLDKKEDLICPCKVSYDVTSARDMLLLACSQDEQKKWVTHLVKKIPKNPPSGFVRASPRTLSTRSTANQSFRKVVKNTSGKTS

Compound	inhibition [1]	inhibition [2]	inhibition [3]	inhibition [4]	inhibition [5]	inhibition [6]	inhibition [7]	inhibition [8]	inhibition [9]	inhibition [10]	inhibition [11]	inhibition [12]	inhibition [13]	inhibition [14]	inhibition [15]	inhibition [16]	inhibition [17]	inhibition [18]	inhibition [19]	inhibition [20]
COc1cc(Nc2ncc(-c3ccccc3)o2)cc(OC)c1OC	1.46%	0.32%	0.77%	-0.7%	-0.9%	0.3%	2.2%	-0.66%	-1.47%	-0.6%	-0.05%	-1.81%	-1.6%	1.84%	1.3%	-0.12%	1.47%	0.22%	0.75%	0.49%
CCS(=O)(=O)c1ccc(OC)c(Nc2ncc(-c3cccc(-c4ccccc4F)c3)o2)c1	0.81%	1.05%	3.5%	-0.12%	2.52%	-0.13%	1.06%	1.19%	1.23%	1.33%	1.19%	1.19%	1.54%	0.11%	3.03%	1.57%	2.1%	0.93%	0.98%	-2.02%
Fc1ccc(-c2c(-c3ccncc3)nc3n2CCS3)cc1	4.08%	1.39%	1.01%	1.55%	4.99%	1.11%	3.63%	-0.81%	2.14%	-0.29%	0.4%	0.15%	1.02%	4.15%	8.03%	2.62%	7.38%	6.08%	14.6%	8.73%
